# In PubChem BioAssay AID540345 (The Scripps Research Institute Molecular Screening Center, 2011):
# Values without a mark were called inactive. No rule for the calls is given here.
# System: Phorbol Ester
# Assay: off-target binding and CYP inhibition panel, profiling panel, selectivity assay for GPR7 antagonist project, biochemical, Ricerca HitProfilingScreen, CYP450, set 2 (AID 540345)
# Details: Ricerca radioligand binding/CYP panel, at 10 µM, stronger effect = higher value
structure (smiles),measurement,value
COc1ccc(Oc2c(Cl)cnn(C3c4ccccc4-c4ccccc43)c2=O)cc1,inhibition,0%
